Reference: PubChem BioAssay (Tox21)
Results filed as inconclusive are left out. Values without a mark were called inactive. Calls come from the whole dose curve; as a rule, active = well fitted activation curve with a large enough effect in the repeat runs; inconclusive = weak or mixed curves, or effect the other way; inactive = no such curve, though single readings can be large or run the other way.

Assay: qHTS assay to identify small molecule agonists of the retinoic acid receptor (RAR) signaling pathway (AID 1159553)
Conditions: C3RL4 RARE luciferase reporter, agonist, 6 h; series mostly up to 73.3 µM; activation: at the top concentration
Text: National Center for Advancing Translational Sciences [NCATS] NIH Chemical Genomics Center [NCGC] U.S. Environmental Protection Agency [EPA] National Institutes of Environmental Health Sciences [NIEHS] National Toxicology Program [NTP] Assay overview: All-trans Retinoic acid (atRA) is the potent natural metabolite of retinol and plays an important role in normal embryonic development and maintenance of cellular phenotype in adult animals. atRA is the activating ligand for the retinoic acid receptors (RARs) which form heterodimers with retinoid X receptors (RXRs) on the retinoic acid response element (RARE). Through activation of the RAR/RXRs nuclear receptors, atRA regulates the transcription of a large number of protein-coding genes and regulatory RNAs. Intracellular levels of atRA are controlled by the retinol signaling pathway (RSP) that regulates the biosynthesis and catabolism of atRA to maintain physiological levels. Chemicals that interfere with the RSP can cause abnormal intracellular levels of atRA and therefore are potential developmental toxicants. To assess compounds for the potential adverse effect on embryonic development through interfering with retinol signaling, a cell-based RARE luciferase reporter gene assay was used. C3RL4 cell line (OARSA/CFSAN/FDA, Laurel, MD) was used to screen Tox21 10K compound library for identifying activators of the RSP.
Assay Protocol Summary: C3RL4 cells were seeded at 1,000/well in 5 uL of assay medium into white solid 1,536-well tissue culture plates (Greiner Bio-One North America Inc. Monroe, NC) using a Multidrop Combi (Thermo Scientific, Waltham, MA) dispenser. After incubation at 37 C and 5% CO2 for an overnight, 23 nL of compounds dissolved in DMSO, positive control or DMSO only were transferred by a Pintool station (Kalypsys, San Diego, CA). After 6 hr incubation at 37 C and 5% CO2, 5 uL of Amplite Luciferase reagent (AAT Bioquest Inc. Sunnyvale, CA) was added to each assay plate using a Flying Reagent Dispenser (FRD) (Aurora Discovery, San Diego, CA). Luminescence was quantified on a ViewLux plate reader (PerkinElmer, Waltham, MA) after 30 min incubation at room temperature.
% is set by controls: 0 for no effect and ±100 for the full control effect.

SMILES | activation
C/C=C(\C)C=O | -1.88% [at 94.8 µM]
Cc1ccc(O)c(C(=O)c2ccccc2)c1 | -1.06% [at 94.8 µM]
O=C(O)CCCCCCCCCC(=O)O | -0.451%
CC(C)(O)CCCC1=CCC(C=O)CC1 (stereo not given) | 2.29% [at 94.8 µM]
Cc1ccccc1C#N | -0.304%
CC(C)(C)OC=O | -1.04% [at 94.8 µM]
CNC(C)=O | -0.525%
CCC(C)(C)C | 0.393% [at 94.8 µM]
CCCCCCCCCCCCCCCC/C=C/C1CC(=O)OC1=O (stereo not given) | -2.44%
C=CC(=O)OCC[N+](C)(C)C | -1.23% [at 94.8 µM]
CCOC(=O)CC | 0.17%
CC(C)C(C)C | 0.519%
C[C@]12C=CC(=O)C=C1[C@@H](F)C[C@@H]1[C@@H]2[C@@H](O)C[C@@]2(C)[C@H]1CC[C@]2(O)C(=O)CO | -4.65%
O=C1CCCc2c(O)cccc21 | 3.09%
COc1cc(S(N)(=O)=O)cc(C(=O)O)c1OC | 2.62%
CC(=O)O[C@@H]1CC2C3CCc4cc(OC(=O)c5ccccc5)ccc4C3CCC2(C)[C@H]1OC(C)=O (stereo not given in full) | -4.85%
C[C@@H]1NC(=O)[C@@H](N)CNC(=O)[C@H](C2CCNC(N)=N2)NC(=O)/C(=C/NC(N)=O)NC(=O)[C@H](CNC(=O)C[C@@H](N)CCCN)NC1=O (stereo not given in full) | 0.189% [at 0.756 µM]
C=CC(=O)CC | -21.6% [at 94.8 µM]
CC(=O)SC[C@@H](C)C(=O)N1CCC[C@H]1C(=O)N[C@@H](Cc1ccccc1)C(=O)O | 1.53%
N[C@H]1C(O)O[C@H](CO)[C@@H](O)[C@@H]1O (stereo not given in full) | 0.499%

SMILES | activation
CC1(C)CC(N)CC(C)(C)N1 | -0.799%
Cc1cccc(N)n1 | -0.0309% [at 94.8 µM]
CN(C)c1ccncc1 | 0.122%
O=C(O)/C=C(\CC(=O)O)C(=O)O | 0.585%
C[C@H]1COc2c(C3(N)CC3)c(F)cc3c(=O)c(C(=O)O)cn1c23 | 0.122%
Cc1cc(C)c(N)c(Cl)c1 | 0.864%
COc1ccccc1N1CCN(CC(O)COc2cc(OC)c(OC)c(OC)c2)CC1 (stereo not given) | -2.83%
C[C@@H]1CC[C@@]2(OC1)O[C@H]1C[C@H]3[C@@H]4CC[C@H]5C[C@@H](O)CC[C@]5(C)[C@H]4CC(=O)[C@]3(C)[C@H]1[C@@H]2C | 0.12% [at 8.36 µM]
CCCC(=O)C(CC)Sc1ccoc1C (stereo not given) | 0.226%
CCOC(=O)[C@H](CCc1ccccc1)N[C@H]1CS[C@H](c2cccs2)CN(CC(=O)O)C1=O | 4.8%
CCC(=O)OCCOc1ccccc1 | -0.309%
CCCCCCCCCCCCCCCCN(C)C | -0.996% [at 8.36 µM]
C=CCn1cc[n+](C)c1 | 0.934% [at 94.8 µM]
N=C(N)S(=O)O | -1.84%
CCCCCCCCS(=O)(=O)O | 2.27% [at 94.8 µM]
Cc1ccc2ccccc2n1 | 5.28%
COc1ccc(Cl)cc1C | -1.04% [at 94.8 µM]
O=C1Nc2ccccc2C1=O | -2.23%
CN(C)CCc1c[nH]c2ccc(C[C@H]3COC(=O)N3)cc12 | 1.27%
CC(O)C(CO)C(C)O (stereo not given) | -4.05% [at 94.8 µM]
